Source: PubChem BioAssay AID743398 (Broad Institute, 2014)
The campaign covered roughly 300,000 compounds. About 3,600 (1.2%) were called active. The full list was thinned out, with actives kept by preference. Unmarked numbers belong to inactive results. Rule as the data show it: active = activation above about 30% (passing the limit was not always enough); inconclusive = no clear call, values can overlap the other calls.

experiment: activation of beta-catenin signaling reporter – cell-based, plate reader, single point, primary screen (AID 743398); details: Wnt/beta-catenin reporter cell assay, activator, at 9.35 µM, stronger effect = higher value;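 also: 0% = neutral control wells and 100% = positive control wells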

SMILES | activation
CCCOc1ccc(F)cc1-c1cc(C(=O)Nc2ccc(F)c(Cl)c2)[nH]n1 | -0.991%
O=C(Nc1ccc(O)cc1)c1ccc(NC(=O)c2ccco2)cc1 | 9.09%
CCC(=O)Nc1sc(C(=O)Nc2ccccc2)c(C)c1C(=O)OC | 68.1% (active)
Cc1ccc(C(=O)Nc2nc3ccc(Cl)cc3s2)o1 | 36.2% (active)
Cc1cc(=O)oc2c3c(cc(OCC(=O)NCC(O)c4ccccc4)c12)OC(C)(C)CC3 (stereo not given) | -1.47%
COc1ccc(N2c3ccccc3CN(Cc3ccccc3)[C@@H](C)[C@H]2Cc2ccc(-c3ccccc3)cc2)cc1 | -4.27%
CCN(CC)C(=O)CSc1ncnc2c1cnn2-c1ccccc1 | 61.3% (active)
COc1ccc(NC(=O)C2Cc3c(-c4cccc(NC(C)=O)c4)ccnc3O2)cc1OC (stereo not given) | -0.676%
Cc1nc(NC(=O)c2ccc3c(c2)OCCO3)ccc1Br | 48.4% (active)
Cc1ccc(Sc2cc(C(=O)c3ccccc3C(=O)O)ccc2[N+](=O)[O-])cc1 | 0.926%
COC(=O)[C@]12CCCCC=C1N(Cc1ccc(Cl)cc1Cl)C(=O)[C@H](CC(=O)NCc1cccc3ccccc13)C2 | -3.47%
COc1cccc(C(NC(C)=O)c2nc(-c3cnc4ccccc4c3)cs2)c1 (stereo not given) | -0.125%
COc1cccc(NC(=O)CN(C)C(=O)CSC(=S)N2CCCC2)c1 | 0.702%
O=C(Nc1ccc(Cl)cn1)c1ccc2c(c1)OCCO2 | 24.2%
CCOC(=O)N1CCC(Nc2c(NCCN3CCN(c4cccc(Cl)c4)CC3)c(=O)c2=O)CC1 | -0.679%
O=C(NNc1ncnc2c1cnn2-c1ccccc1)c1ccco1 | 0.184%
CN1CCN(c2ccc3c(c2)OC[C@H](Cc2ccccc2)NS3(=O)=O)CC1 | -3.42%
COc1ccc(C(=O)Nc2nc(-c3ccc(OC)cc3)c(-c3ccc([N+](=O)[O-])cc3)s2)cc1 | -2.22%
O=C(NCc1ccccc1)[C@@H]1CCCN1C(=O)[C@H]1CCCN1C(=O)c1cccc(Cl)c1 | 3.03%
O=C(CCCN1C(=O)C(c2ccccc2)Oc2cccnc21)Nc1ccccc1Br (stereo not given) | -1.84%
O=C(Nc1nc2ccc([N+](=O)[O-])cc2s1)c1ccncc1 | 34.4% (active)
CC(O)(c1cccc(F)c1)c1nc(-c2ccc3c(c2)OCO3)cs1 (stereo not given) | -1.63%
Cc1ccc(OCC(=O)Nn2cnc3ccccc32)cc1 | -2.76%

SMILES | activation
Cc1ccc(Nc2ncnc3c2cnn3C)c(C)c1 | 0.858%
Cc1cc(C)c(C#N)c(SCC(=O)Nc2ccccc2)n1 | 39.1% (active)
O=C(COC(=O)c1ccc(O)cc1O)NC(=O)c1ccccc1 | -3.61%
Cn1c(CNC(=O)c2ccccc2F)nnc1SCc1ccc(F)cc1 | -0.026%
CC(=O)Nc1ccc(C(=O)/C=C/c2ccc[nH]2)cc1 | 42.8% (active)
Clc1cccc2c1C1CC2CCN1Cc1ccccc1 (stereo not given) | -2.22%
CC(C)c1cc(C(=O)N(C)C2CCCN(Cc3ccccc3F)C2)n(C)n1 (stereo not given) | -4.84%
COc1ccc(NC(=O)c2sc(=O)n(Cc3ccc(S(=O)(=O)N(C)C)cc3)c2C)cc1 | -1.18%
O=C(NNC(=O)C1CCCC1)c1ccc(F)cc1 | -1.64%
C=CCSc1nc2ccccc2[nH]1 | 0.251%
CCc1nc2ccc(C(=O)NC3CCN(Cc4ccccc4)CC3)cn2c1N(CC)CCOC | -0.563%
O=C(/C=C/c1ccc(F)cc1)NCCNC(=O)/C=C/c1ccc(F)cc1 | -1.4%
CCNC(=O)C1(C)CCCN(Cc2noc(-c3ccccc3OC)n2)C1 (stereo not given) | -3.24%
CC(=O)c1ccc2c(c1)OCCOCCOc1ccc(C(C)=O)cc1OCCOCCO2 | 1.05%
Cc1ccc(-n2cc3ccc([N+](=O)[O-])cc3n2)cc1 | 44.6% (active)
O=S1(=O)c2c(cccc2N2CCCC2)O[C@H](COCc2ccccc2)CN1C1CC1 | -2.59%
COc1ccc(CC(N)c2csc(NC(=O)Nc3ccc(C(C)C)cc3)n2)cc1 (stereo not given) | 0.986%
CCOC(=O)c1cc2c(nc1NC(=S)Nc1ccccc1)CC(C)(CC)OC2 (stereo not given) | 9.37%
CN1C(=O)C(Br)(Br)CC1c1cccnc1 (stereo not given) | 0.101%
CCOC(=O)Cn1c2c(n(-c3ccc(F)cc3)c1=O)C=C(c1ccccc1)[C@@H](C)C(C(=O)N(C)C1CCCCC1)=C2 | -5.16%
COc1ccc(NC(=O)C(c2ccncc2)n2c(=O)c(-c3cc4ccccc4[nH]3)nc3ccccc32)cc1 (stereo not given) | 16.9%
CCOC(=O)[C@]12CCC=C1N(Cc1cccc3ccccc13)C(=O)[C@H](CC(=O)NCc1cccc(C(F)(F)F)c1)C2 | -1.93%
c1ccc(C2=Nc3cccc4cccc(c34)N2)cc1 | -4.88%

SMILES | activation
Cn1c(CCN2CCN(c3ccccn3)CC2)nc2cc(NS(=O)(=O)c3ccc(F)cc3)ccc21 | -2.6%
O=C(O)c1ccc2c(c1)C(=O)N(NC(=O)c1ccc(O)cc1)C2=O | -0.273%
O=C(CN1CCN(c2ccc(Cl)cc2)CC1)c1ccccc1 | 0.814%
CCn1nc(C(=O)OCC(=O)N2c3ccccc3CC2C)c2ccccc2c1=O (stereo not given) | -0.818%
OC[C@@H]1CN(Cc2ccc(-c3ccccc3)cc2)C[C@H](n2cnc3c(NC4CCCC4)ncnc32)O1 | -4.89%
C=CCc1cccc2cc(C(=O)Nc3ccc(NC(C)=O)cc3)c(=O)oc12 | 39.5% (active)
COc1ccc(Cl)cc1S(=O)(=O)N1CCC(O)(c2ccc(Cl)cc2)CC1 | 61.9% (active)
O=C(Nc1ccc(C(=O)O)c(O)c1)c1ccccc1 | -0.311%
Cc1nn(-c2ccc([N+](=O)[O-])cc2)c(N)c1-c1ccccc1 | 37.5% (active)
Cc1cc(/C=C2/SC(=O)N(CC(=O)OC(C)C)C2=O)c(C)n1C | 32.5% (active)
OC[C@@H]1CN(Cc2ccc(F)cc2)C[C@H](n2cnc3c(NC4CCCC4)ncnc32)O1 | -2.91%
CC1CCCCC1NC(=O)Cn1c(=O)cnc2ccccc21 (stereo not given) | -3.58%
O=C(CSC(=S)N1CCOCC1)c1ccccc1 | 9.4%
O=C(NC1CCCCCCC1)c1cccs1 | 9.38%
Cn1ccc(NC(=O)Nc2ccc(Cl)cc2)n1 | 20.1%
COCOc1cccc(CN2CCC(C)(Oc3ccc(SC)cc3)C2)c1 (stereo not given) | 0.071%
CC(C)CCNC(=O)c1[nH]c(C(F)(F)F)nc1-c1ccccc1 | -0.284%
CCCCCCN1C[C@H](O)[C@@H](n2cc(C3CC3)nn2)C[C@@H]1c1ccc(Cl)cc1 | 0.514%
O=C(CSC(=S)N1CCCCC1)c1c(F)cccc1F | 58.4% (active)
COC(=O)C1=C(C(=O)OC)C2C=C(C(C)C)C1C(=O)C2(C)O (stereo not given) | -3.31%
CC(=O)Nc1ccc(-c2nc3ccccc3o2)cc1 | 62% (active)
CC(NC(=O)COC(=O)c1cc(=O)[nH]c2ccccc12)c1ccccc1 (stereo not given) | -11.1%
COC(=O)c1ccc2nc(-c3ccc(OC)c(OC)c3)c(Cc3ccccc3)n2c1 | -2.38%

SMILES | activation
O=C(NCCc1c[nH]c2ccccc12)c1cc2ccccc2oc1=O | 40.4% (active)
OCCC#Cc1ccc(N2C(c3ccsc3)=Cc3ccc(F)cc3C2c2c[nH]c3ccccc23)cc1 (stereo not given) | -4.42%
Cn1c(Cn2nnc3ccccc32)nnc1SCC(=O)c1ccccc1F | 85.8% (active)
COC(=O)[C@]12C[C@H](CC(=O)NCCCCc3ccccc3)C(=O)N(Cc3ccc4c(c3)OCO4)C1=C[C@H](C(C)(C)C)O[C@@H]2C | -8.78%
O=C(c1cc(COc2ccc(F)cc2F)on1)N1CCOCC1 | 12.4%
COc1ccc(OCCCn2cccc2/C=C2/C(=N)N3OC(C)=CC3=NC2=O)cc1 | 21%
CC(NC(=O)Nc1ccc2c(c1)OCO2)c1ccncc1 (stereo not given) | 9.83%
CCN(CC)C(=O)C1=C(C)N(Cc2ccc(F)cc2)C(=O)C(CC(=O)NCc2cccc3ccccc23)C1 (stereo not given) | -3.01%
O=C(O)c1cc(S(=O)(=O)N(Cc2ccccc2)c2ccccc2)ccc1Cl | 1.67%
Cc1ccc(OCC(=O)Nc2nnc(-c3ccco3)s2)cc1 | -0.584%
CNS(=O)(=O)c1ccc(NC(=O)Nc2ccc3c(c2)OCO3)cc1 | 26.8%
O=C(NCc1ccccc1)[C@@H]1CCCN1C(=O)[C@@H](NS(=O)(=O)c1ccc(F)cc1F)C1CCCCC1 | -0.246%
Cc1nc2cc(NC(=O)CSc3nc4c(C)cccc4cc3C#N)ccc2s1 | -2.44%
COC(=O)c1c(NC(C)=O)sc(C(=O)Nc2ccccc2OC)c1C | -1.17%
NC(=O)c1ccccc1N(Cc1ccccc1)S(=O)(=O)c1ccccc1 | 30% (active)
CCOC(=O)CNC(=O)N(C)[C@H]1C[C@H]2c3[nH]c4c(-c5ccc6c(c5)OCO6)cccc4c3CCN2C(=O)[C@H]1[C@H](C)O | -4.82%
O=C(C(=O)N1CCC(CNS(=O)(=O)Cc2ccccc2)CC1)c1cc2ccccc2o1 | -4.41%
Cc1ccc(S(=O)(=O)N2CCN(C(=O)CSc3cc(C)ccc3C)CC2)c(C)c1 | -0.764%
CN(C)c1ccc(CNC23CN4CN(CN(C4)C2)C3)cc1 | 35.9% (active)
COc1ccc(CN2C(=O)C(C)S/C2=N/N=C/c2ccco2)cc1 (stereo not given) | 39.6% (active)
Cc1ccc(NC(=O)Nc2ccc3oc(C)nc3c2)cc1 | 53.7% (active)
